Records with an inconclusive call do not appear. Calls of active or inactive are those of the source. Calls follow the shape of the dose curve; as a rule, active = well fitted curve in the direction sought with a large enough effect; inconclusive = small, poorly fitted or top-dose-only effect, or another doubt; inactive = no such curve, though single readings can be large; an effect the other way counts as inactive or inconclusive.
Legend:
[1] = HPAF-II 24hr Apoptosis Induction qHTS against the NCATS CANVASS Library (AID 1347356)
Outline: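 HPAF-II cells (500/well) in DMEM + 10% FBS were treated with an 11-point compound series for 24 hours at 37 degrees C. Caspase-3/7 activity was then read by Caspase-Glo DEVD luminescence after 15 min.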

[2] = HEK293 18hr Apoptosis Induction qHTS against the NCATS CANVASS Library (AID 1347357)
Description: (§1) Natural products and their derivatives continue to be wellsprings of nascent therapeutic potential. However, many laboratories have limited resources for biological evaluation, leaving their previously isolated or synthesized compounds largely or completely untested. To address this issue, the Canvass library of natural products was assembled (https://tripod.nih.gov/canvass), in collaboration with academic and industry researchers, for quantitative high-throughput screening (qHTS) across a diverse set of cell-based and biochemical assays. The pure (>85% purity by liquid chromatography/mass spectrometry [LC/MS]) Canvass library of 346 natural products were submitted by 45 academic laboratories and companies around the world. […] The library was formatted into 1536-well plates and evaluated in 50 qHTS (in an 11-pnt concentration series) bioassays with broad scope of disease-relevant mechanisms. The resulting data set from 50 different assays was then systematically analyzed to identify overall trends and specific natural products with interesting biological activities. […] The luminescence is proportional to the amount of caspase activity in the assay reaction. […]
(§2) Cancer Cell Apoptosis Assay 1. […] Luminescence signal was acquired via the ViewLux plate reader (PerkinElmer) using a clear filter, 20 second exposure and 2x binning settings.

[3] = HPAF-II 12hr Apoptosis Induction qHTS against the NCATS CANVASS Library (AID 1347358)
Outline: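 HPAF-II cells (500/well, DMEM + 10% FBS) were exposed to compounds for 12 hours at 37 degrees C. Caspase-3/7 activity was then read by Caspase-Glo 3/7 luminescence after 15 min at room temperature.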

[4] = HEK293 24hr Apoptosis Induction qHTS against the NCATS CANVASS Library (AID 1347359)
Description: as §1, §2

[5] = HPAF-II 18hr Apoptosis Induction qHTS against the NCATS CANVASS Library (AID 1347360)
Outline: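 Seed HPAF-II cells at 500/well in DMEM + 10% FBS, pin-transfer compounds, incubate 18 hours at 37 degrees C/5% CO2, add Caspase-Glo 3/7 reagent, wait 15 min, read luminescence.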

[6] = HEK293 12hr Apoptosis Induction qHTS against the NCATS CANVASS Library (AID 1347361)
Outline: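 Cells are seeded, dosed with an 11-point compound series and incubated 12 hours. Caspase-3/7 activity is detected by luminescent DEVD-substrate reagent after 15 minutes at room temperature.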

[7] = system: NAD(P)H diaphorase (Clostridium kluyveri); assay: Diaphorse counterscreen qHTS: Assay Interference Panel against the NCATS CANVASS Library (AID 1347362)
Outline: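 Clostridium kluyveri diaphorase in PBS with 0.01% Tween-20 was preincubated 15 min at room temperature in the dark with compounds (11-point series). Resorufin fluorescence (ex 525/20, em 598/25) was read 5 min after adding resazurin/NADH.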

[8] = biological target: Luciferin 4-monooxygenase (Photinus pyralis) (UniProt P08659); assay: Firefly luciferase counterscreen qHTS: Assay Interference Panel against the NCATS CANVASS Library (AID 1347363)
Outline: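 Purified P. pyralis luciferase was added to compounds (11-point series) preincubated 15 min at room temperature with substrate containing 0.013 mM D-luciferin and 0.013 mM ATP; luminescence was read after 5 min.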

[9] = KB-8-5-11 Cancer Cell Toxicity qHTS against the NCATS CANVASS Library (AID 1347364); settings: KB-8-5-11 MDR cells viability, CellTiter-Glo, 72 h; at 15.4 µM (top of the series); also: nearly all actives have a fitted effect of over 75% in size
Outline: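 KB-8-5-11 cells (500/well) in DMEM + 10% FBS were exposed to compounds in an 11-point qHTS series for 72 hr at 37C, 5% CO2. Viability was read by CellTiter-Glo luminescence.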

[10] = SDT Cancer Cell Toxicity qHTS against the NCATS CANVASS Library (AID 1347365);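 also: SDT canine glioma cells 500 per well in 1536 well plates; nearly all actives have a fitted effect of over 60% in size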
Outline: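 SDT canine glioma cells (500 cells/well) were exposed to compounds in an 11-point series for 72 hr at 37C, 5% CO2; viability was read as ATP content by CellTiterGlo luminescence.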

Measured: outcome

Sequence of Luciferin 4-monooxygenase (Photinus pyralis) (P08659 whole entry, looked up): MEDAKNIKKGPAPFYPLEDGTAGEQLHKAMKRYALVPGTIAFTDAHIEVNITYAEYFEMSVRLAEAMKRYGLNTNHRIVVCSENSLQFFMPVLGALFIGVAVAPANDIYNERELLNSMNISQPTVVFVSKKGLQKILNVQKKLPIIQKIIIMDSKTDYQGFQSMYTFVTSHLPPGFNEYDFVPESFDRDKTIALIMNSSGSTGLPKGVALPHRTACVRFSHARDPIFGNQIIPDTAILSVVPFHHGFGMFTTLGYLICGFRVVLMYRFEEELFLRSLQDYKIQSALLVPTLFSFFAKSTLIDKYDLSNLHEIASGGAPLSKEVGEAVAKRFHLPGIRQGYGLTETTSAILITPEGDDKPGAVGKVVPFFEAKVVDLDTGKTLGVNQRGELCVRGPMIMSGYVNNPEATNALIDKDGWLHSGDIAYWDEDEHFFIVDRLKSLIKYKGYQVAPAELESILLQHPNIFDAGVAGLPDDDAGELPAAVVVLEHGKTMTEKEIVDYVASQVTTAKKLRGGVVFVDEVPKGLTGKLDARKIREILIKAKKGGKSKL

C[C@@H]1O[C@@H](OC[C@H]2O[C@@H](Oc3c(-c4ccc(O)c(O)c4)oc4cc(O)cc(O)c4c3=O)[C@H](O)[C@@H](O)[C@@H]2O)[C@H](O)[C@H](O)[C@H]1O
inactive: all assays above

Reference: PubChem BioAssay (NCATS)
